# Experiments:
# Assay in all cases: DAPPL (digital affinity profiling via proximity ligation, sequencing); 10 mM Tris-HCl pH 7.5, 50 mM NaCl, 1 mM DTT, 4% glycerol, room temperature, 30 min; GST-TFs on glutathione beads, 16-mer random dsDNA library, 0.1% formaldehyde crosslink after washing; high values mean tight binding
# [1] = target: T1, FEV (Homo sapiens, UniProt Q99581 1-238); conditions: protein: recombinant; tags: N-terminal GST; dsDNA, one strand shown
# T1 sequence: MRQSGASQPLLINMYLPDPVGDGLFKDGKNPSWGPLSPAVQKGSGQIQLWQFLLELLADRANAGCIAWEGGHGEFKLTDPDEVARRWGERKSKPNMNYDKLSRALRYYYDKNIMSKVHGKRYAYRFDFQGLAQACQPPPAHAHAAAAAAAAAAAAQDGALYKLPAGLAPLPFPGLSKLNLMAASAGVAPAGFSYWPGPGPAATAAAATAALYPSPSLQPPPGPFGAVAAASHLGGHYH
# How it was run: (§1)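 After expression in yeast as GST fusions, human transcription factors were bound to glutathione beads, DNA-barcoded and mixed with a tag-only sample. The pools were incubated with 200 nmole of a 16-mer random double-stranded DNA library in Tris/NaCl/DTT/glycerol buffer (30 min, room temperature), washed and crosslinked with 0.1% formaldehyde. Proximity ligation with BsaI/T4 ligase ran for 1 h at 37 °C, before PCR amplification and sequencing on an Illumina NextSeq500. Binding signal is a hexamer's read frequency for a factor divided by its frequency for the tag-only sample.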
# [2] = target: ETV5 (Homo sapiens, UniProt P41161 1-510); conditions: protein: recombinant; tags: N-terminal GST; dsDNA, one strand shown
# ETV5, sequence (P41161 whole entry): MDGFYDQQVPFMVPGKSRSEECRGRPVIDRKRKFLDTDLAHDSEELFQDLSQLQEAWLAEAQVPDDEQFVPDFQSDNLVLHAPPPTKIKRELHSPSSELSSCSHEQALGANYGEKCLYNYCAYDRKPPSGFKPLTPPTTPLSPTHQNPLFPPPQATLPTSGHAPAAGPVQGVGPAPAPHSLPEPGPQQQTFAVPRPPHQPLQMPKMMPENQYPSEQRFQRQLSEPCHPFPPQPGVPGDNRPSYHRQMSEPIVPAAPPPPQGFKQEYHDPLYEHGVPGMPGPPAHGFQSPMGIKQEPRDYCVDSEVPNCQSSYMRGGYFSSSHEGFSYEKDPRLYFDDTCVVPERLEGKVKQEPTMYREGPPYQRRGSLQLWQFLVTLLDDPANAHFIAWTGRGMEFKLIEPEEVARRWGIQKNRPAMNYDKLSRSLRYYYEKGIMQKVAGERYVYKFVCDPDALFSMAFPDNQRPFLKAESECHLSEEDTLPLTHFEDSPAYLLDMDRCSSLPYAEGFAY
# How it was run: as §1
# [3] = target: HSF1 (Homo sapiens, UniProt Q00613 1-529); conditions: protein: recombinant; tags: N-terminal GST; chain copies: 3; dsDNA, one strand shown
# HSF1, sequence (Q00613 whole entry): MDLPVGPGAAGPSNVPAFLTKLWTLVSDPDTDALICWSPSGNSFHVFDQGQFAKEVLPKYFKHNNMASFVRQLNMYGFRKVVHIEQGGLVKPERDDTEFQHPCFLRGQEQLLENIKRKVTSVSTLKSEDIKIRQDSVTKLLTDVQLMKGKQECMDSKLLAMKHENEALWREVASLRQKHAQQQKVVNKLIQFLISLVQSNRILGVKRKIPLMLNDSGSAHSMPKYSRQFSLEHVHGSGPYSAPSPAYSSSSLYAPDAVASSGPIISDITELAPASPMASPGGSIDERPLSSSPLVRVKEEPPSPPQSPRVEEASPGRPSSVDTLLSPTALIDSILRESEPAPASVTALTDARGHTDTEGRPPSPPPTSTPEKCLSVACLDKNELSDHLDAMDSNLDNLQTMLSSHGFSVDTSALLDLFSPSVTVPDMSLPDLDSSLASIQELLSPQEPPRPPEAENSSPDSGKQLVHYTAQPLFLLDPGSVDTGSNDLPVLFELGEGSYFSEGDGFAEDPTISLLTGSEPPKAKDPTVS
# How it was run: as §1
# [4] = target: T2, SPIC (Homo sapiens, UniProt Q8N5J4 1-248); conditions: protein: recombinant; tags: N-terminal GST; dsDNA, one strand shown
# T2 sequence: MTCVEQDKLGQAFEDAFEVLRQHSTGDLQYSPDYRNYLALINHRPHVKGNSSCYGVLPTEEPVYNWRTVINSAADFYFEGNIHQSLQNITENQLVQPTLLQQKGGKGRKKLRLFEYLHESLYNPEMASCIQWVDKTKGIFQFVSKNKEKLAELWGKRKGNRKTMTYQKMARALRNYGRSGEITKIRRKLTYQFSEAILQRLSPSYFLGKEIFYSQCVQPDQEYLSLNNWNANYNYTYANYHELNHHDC
# How it was run: as §1
# [5] = target: ELF4 (Homo sapiens, UniProt Q99607 1-663); conditions: protein: recombinant; tags: N-terminal GST; dsDNA, one strand shown
# ELF4, sequence (Q99607 whole entry): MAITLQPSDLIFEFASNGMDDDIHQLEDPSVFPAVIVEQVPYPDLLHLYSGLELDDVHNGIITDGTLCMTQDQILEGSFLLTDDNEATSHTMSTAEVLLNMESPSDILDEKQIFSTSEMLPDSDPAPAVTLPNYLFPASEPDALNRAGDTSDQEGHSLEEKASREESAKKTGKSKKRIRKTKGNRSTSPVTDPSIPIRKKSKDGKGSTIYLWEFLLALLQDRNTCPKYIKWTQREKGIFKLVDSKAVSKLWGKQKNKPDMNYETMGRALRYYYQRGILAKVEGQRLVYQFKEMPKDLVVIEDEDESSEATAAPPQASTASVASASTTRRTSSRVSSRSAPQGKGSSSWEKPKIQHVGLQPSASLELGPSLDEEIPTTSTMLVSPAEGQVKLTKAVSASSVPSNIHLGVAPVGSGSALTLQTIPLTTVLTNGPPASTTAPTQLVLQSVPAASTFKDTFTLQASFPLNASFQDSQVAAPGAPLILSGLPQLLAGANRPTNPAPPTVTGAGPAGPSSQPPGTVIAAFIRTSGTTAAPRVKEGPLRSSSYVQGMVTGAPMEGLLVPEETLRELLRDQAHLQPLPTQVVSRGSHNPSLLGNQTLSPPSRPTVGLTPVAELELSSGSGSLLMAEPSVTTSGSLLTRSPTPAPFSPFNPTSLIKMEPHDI
# How it was run: as §1
# [6] = target: T3, ELK4 (Homo sapiens, UniProt P28324-2 1-405); conditions: protein: recombinant; tags: N-terminal GST; dsDNA, one strand shown
# T3 sequence: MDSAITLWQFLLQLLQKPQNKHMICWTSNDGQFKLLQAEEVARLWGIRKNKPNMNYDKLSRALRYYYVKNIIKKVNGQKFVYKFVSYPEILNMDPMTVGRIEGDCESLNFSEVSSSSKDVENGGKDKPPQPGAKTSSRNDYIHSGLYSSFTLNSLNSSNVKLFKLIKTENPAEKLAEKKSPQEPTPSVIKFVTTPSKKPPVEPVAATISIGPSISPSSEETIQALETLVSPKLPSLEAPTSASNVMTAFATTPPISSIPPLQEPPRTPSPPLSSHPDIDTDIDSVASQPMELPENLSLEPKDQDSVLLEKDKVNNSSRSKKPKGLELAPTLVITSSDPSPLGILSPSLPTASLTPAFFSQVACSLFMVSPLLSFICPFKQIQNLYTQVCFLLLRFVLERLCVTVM
# How it was run: as §1
# [7] = target: T4, ETV2 (Homo sapiens, UniProt O00321 1-342); conditions: protein: recombinant; tags: N-terminal GST; dsDNA, one strand shown
# T4 sequence: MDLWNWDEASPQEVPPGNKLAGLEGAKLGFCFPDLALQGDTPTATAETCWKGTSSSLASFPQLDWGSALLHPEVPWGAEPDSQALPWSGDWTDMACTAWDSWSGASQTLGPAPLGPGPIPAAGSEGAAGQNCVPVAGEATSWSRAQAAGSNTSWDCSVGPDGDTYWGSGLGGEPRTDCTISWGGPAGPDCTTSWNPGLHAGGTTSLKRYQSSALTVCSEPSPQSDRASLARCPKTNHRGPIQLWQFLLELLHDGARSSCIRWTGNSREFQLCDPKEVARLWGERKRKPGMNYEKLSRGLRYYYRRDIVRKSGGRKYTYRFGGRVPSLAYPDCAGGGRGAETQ
# How it was run: as §1
# [8] = target: T5, ELF3 (Homo sapiens, UniProt P78545 1-371); conditions: protein: recombinant; tags: N-terminal GST; dsDNA, one strand shown
# T5 sequence: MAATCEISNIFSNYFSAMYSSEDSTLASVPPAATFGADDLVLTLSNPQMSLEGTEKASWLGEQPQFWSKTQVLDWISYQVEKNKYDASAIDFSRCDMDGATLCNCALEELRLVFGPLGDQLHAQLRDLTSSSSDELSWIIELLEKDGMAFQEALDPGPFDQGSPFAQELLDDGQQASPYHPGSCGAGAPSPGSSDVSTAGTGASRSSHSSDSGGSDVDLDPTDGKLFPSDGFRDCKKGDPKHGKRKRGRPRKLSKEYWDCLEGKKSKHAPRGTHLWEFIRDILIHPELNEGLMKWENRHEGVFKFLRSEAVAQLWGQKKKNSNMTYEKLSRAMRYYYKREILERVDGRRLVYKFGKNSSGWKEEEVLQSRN
# How it was run: as §1
# [9] = target: CRX (Homo sapiens, UniProt O43186 1-299); conditions: protein: recombinant; tags: N-terminal GST; dsDNA, one strand shown
# CRX, sequence (O43186 whole entry): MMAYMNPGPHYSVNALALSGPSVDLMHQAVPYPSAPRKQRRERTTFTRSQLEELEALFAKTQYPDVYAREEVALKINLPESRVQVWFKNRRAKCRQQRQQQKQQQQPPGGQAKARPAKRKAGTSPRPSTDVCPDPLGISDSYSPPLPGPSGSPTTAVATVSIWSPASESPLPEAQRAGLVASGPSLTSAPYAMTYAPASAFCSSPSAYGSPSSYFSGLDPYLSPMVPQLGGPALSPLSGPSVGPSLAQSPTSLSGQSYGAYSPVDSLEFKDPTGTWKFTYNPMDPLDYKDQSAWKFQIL
# How it was run: as §1
# [10] = target: ETV1 (Homo sapiens, UniProt P50549 1-477); conditions: protein: recombinant; tags: N-terminal GST; dsDNA, one strand shown
# ETV1, sequence (P50549 whole entry): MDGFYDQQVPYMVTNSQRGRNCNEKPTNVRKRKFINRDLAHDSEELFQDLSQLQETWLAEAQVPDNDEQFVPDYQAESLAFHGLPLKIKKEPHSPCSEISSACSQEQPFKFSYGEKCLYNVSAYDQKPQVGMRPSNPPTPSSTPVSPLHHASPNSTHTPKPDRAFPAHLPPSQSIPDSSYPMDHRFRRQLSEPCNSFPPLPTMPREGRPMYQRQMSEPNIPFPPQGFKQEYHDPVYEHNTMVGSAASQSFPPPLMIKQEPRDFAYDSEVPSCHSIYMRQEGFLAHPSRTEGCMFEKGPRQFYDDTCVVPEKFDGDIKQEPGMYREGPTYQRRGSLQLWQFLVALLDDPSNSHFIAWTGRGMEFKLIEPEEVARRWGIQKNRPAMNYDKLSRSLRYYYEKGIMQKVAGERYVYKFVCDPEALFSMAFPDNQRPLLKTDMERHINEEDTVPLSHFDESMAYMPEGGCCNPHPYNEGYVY
# How it was run: as §1
# [11] = target: T6, ERF (Homo sapiens, UniProt P50548 1-548); conditions: protein: recombinant; tags: N-terminal GST; dsDNA, one strand shown
# T6 sequence: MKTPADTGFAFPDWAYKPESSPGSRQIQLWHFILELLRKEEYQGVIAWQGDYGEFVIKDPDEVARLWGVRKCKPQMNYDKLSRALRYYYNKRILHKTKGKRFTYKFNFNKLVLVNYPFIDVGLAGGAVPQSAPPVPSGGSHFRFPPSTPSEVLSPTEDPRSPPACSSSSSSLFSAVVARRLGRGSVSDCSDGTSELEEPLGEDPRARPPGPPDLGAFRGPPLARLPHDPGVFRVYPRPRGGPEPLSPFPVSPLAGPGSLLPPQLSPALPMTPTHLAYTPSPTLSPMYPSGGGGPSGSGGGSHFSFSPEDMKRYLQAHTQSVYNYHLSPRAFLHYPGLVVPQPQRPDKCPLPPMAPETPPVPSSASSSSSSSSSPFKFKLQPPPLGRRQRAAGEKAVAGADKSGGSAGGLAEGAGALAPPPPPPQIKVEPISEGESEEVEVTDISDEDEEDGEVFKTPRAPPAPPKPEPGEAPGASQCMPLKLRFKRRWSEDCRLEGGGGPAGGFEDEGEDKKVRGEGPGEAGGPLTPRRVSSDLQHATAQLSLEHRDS
# How it was run: as §1
# [12] = target: T7, ETV3L (Homo sapiens, UniProt Q6ZN32 1-361); conditions: protein: recombinant; tags: N-terminal GST; dsDNA, one strand shown
# T7 sequence: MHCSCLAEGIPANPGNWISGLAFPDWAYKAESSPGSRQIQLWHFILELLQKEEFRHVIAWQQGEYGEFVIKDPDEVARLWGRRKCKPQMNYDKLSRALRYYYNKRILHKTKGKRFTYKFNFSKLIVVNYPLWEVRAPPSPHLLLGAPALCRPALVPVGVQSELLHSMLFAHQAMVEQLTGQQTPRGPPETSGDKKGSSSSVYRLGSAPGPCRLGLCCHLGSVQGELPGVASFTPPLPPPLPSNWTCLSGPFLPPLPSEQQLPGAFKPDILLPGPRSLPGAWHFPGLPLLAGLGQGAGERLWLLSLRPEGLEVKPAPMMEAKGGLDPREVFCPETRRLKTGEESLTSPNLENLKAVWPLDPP
# How it was run: as §1
# [13] = target: T8, ETS2 (Homo sapiens, UniProt P15036 1-469); conditions: protein: recombinant; tags: N-terminal GST; dsDNA, one strand shown
# T8 sequence: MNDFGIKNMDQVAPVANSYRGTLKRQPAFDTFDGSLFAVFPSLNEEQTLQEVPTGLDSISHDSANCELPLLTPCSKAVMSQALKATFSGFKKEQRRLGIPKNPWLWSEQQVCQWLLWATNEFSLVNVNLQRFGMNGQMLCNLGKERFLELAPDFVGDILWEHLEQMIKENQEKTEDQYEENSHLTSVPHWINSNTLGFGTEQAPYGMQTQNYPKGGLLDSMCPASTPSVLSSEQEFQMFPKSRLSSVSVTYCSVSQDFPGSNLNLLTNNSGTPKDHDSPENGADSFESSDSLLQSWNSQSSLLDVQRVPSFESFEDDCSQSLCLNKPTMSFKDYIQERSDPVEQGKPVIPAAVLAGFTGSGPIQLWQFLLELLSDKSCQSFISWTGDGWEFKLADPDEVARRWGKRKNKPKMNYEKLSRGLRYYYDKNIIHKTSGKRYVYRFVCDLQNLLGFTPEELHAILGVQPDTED
# How it was run: as §1
# [14] = target: T9, SPDEF (Homo sapiens, UniProt O95238 1-335); conditions: protein: recombinant; tags: N-terminal GST; dsDNA, one strand shown
# T9 sequence: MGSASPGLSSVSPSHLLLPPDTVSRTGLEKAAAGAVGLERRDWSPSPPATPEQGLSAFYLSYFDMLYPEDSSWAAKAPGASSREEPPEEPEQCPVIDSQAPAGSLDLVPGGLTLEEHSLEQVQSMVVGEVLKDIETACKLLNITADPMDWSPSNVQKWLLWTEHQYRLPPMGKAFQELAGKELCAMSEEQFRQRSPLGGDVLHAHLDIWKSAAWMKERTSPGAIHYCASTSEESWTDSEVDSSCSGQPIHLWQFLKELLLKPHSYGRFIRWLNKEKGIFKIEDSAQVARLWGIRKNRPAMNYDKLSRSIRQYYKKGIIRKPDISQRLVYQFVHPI
# How it was run: as §1
# [15] = target: T10, ETV7 (Homo sapiens, UniProt Q9Y603 1-341); conditions: protein: recombinant; tags: N-terminal GST; dsDNA, one strand shown
# T10 sequence: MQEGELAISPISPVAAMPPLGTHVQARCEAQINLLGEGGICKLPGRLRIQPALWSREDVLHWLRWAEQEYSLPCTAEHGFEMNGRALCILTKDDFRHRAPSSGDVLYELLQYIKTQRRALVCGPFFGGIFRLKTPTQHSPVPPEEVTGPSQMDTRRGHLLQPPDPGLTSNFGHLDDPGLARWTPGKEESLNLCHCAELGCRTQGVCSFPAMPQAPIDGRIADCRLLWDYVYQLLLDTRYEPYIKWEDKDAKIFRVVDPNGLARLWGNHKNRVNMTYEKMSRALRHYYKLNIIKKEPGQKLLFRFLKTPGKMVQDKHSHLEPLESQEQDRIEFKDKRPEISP
# How it was run: as §1
# [16] = target: T11, ELF5 (Homo sapiens, UniProt Q9UKW6-2 1-255); conditions: protein: recombinant; tags: N-terminal GST; dsDNA, one strand shown
# T11 sequence: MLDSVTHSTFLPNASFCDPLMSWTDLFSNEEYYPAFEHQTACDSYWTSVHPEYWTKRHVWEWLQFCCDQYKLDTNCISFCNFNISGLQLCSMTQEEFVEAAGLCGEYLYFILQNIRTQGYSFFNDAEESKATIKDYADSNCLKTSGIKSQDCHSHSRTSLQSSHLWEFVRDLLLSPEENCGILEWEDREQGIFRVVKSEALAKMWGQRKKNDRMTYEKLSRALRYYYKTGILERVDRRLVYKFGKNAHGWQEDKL
# How it was run: as §1
# [17] = target: T12, ETV3 (Homo sapiens, UniProt P41162-2 1-143); conditions: protein: recombinant; tags: N-terminal GST; dsDNA, one strand shown
# T12 sequence: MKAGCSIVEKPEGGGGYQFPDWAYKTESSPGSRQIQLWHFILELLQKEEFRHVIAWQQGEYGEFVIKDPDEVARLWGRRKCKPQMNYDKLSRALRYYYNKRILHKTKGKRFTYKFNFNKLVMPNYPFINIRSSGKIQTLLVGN
# How it was run: as §1
# [18] = target: ETV6 (Homo sapiens, UniProt P41212 1-452); conditions: protein: recombinant; tags: N-terminal GST; dsDNA, one strand shown
# ETV6, sequence (P41212 whole entry): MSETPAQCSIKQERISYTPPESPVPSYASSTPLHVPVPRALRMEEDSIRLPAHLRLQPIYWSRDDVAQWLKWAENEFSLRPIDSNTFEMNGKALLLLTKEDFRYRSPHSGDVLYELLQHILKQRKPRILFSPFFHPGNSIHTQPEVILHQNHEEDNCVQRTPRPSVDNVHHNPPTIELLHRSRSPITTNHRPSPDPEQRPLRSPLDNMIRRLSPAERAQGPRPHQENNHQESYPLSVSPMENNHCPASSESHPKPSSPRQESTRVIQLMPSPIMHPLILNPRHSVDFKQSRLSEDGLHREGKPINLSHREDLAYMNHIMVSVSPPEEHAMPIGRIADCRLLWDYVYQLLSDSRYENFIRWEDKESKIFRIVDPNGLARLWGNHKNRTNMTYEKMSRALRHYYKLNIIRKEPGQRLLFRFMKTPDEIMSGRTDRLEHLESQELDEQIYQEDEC
# How it was run: as §1
sequence,measurement,setting,value
TATGCT,binding signal,[1],"1.24 fold enrichment (6-mer frequency, TF over GST control)"
same,binding signal,[2],"1.39 fold enrichment (6-mer frequency, TF over GST control)"
same,binding signal,[3],"1.41 fold enrichment (6-mer frequency, TF over GST control)"
same,binding signal,[4],"1.6 fold enrichment (6-mer frequency, TF over GST control)"
same,binding signal,[5],"1.31 fold enrichment (6-mer frequency, TF over GST control)"
same,binding signal,[6],"1.4 fold enrichment (6-mer frequency, TF over GST control)"
same,binding signal,[7],"1.3 fold enrichment (6-mer frequency, TF over GST control)"
same,binding signal,[8],"1.37 fold enrichment (6-mer frequency, TF over GST control)"
same,binding signal,[9],"1.51 fold enrichment (6-mer frequency, TF over GST control)"
same,binding signal,[10],"1.29 fold enrichment (6-mer frequency, TF over GST control)"
same,binding signal,[11],"1.18 fold enrichment (6-mer frequency, TF over GST control)"
same,binding signal,[12],"1.45 fold enrichment (6-mer frequency, TF over GST control)"
same,binding signal,[13],"1.29 fold enrichment (6-mer frequency, TF over GST control)"
same,binding signal,[14],"1.36 fold enrichment (6-mer frequency, TF over GST control)"
same,binding signal,[15],"1.32 fold enrichment (6-mer frequency, TF over GST control)"
same,binding signal,[16],"1.29 fold enrichment (6-mer frequency, TF over GST control)"
same,binding signal,[17],"1.32 fold enrichment (6-mer frequency, TF over GST control)"
same,binding signal,[18],"1.24 fold enrichment (6-mer frequency, TF over GST control)"
